# Experimental data: the supplement of paper PMC8728848
# About 410 targets per protein were measured; listed, in parts, are those with the strongest signals and a random draw of the rest.
# B1: PILRa (Homo sapiens), Q9UKJ1 (protein)
# chain: MGRPLLLPLLPLLLPPAFLQPSGSTGSGPSYLYGVTQPKHLSASMGGSVEIPFSFYYPWELATAPDVRISWRRGHFHRQSFYSTRPPSIHKDYVNRLFLNWTEGQKSGFLRISNLQKQDQSVYFCRVELDTRSSGRQQWQSIEGTKLSITQAVTTTTQRPSSMTTTWRLSSTTTTTGLRVTQGKRRSDSWHISLETAVGVAVAVTVLGIMILGLICLLRWRRRKGQQRTKATTPAREPFQNTEEPYENIRNEGQNTDPKLNPKDDGIVYASLALSSSTSPRAPPSHRPLKSPQNETLYSVLKA
# Legend:
# Assay in all cases: glycan array binding signal (z-score within array); higher = stronger binding
# Conditions in all cases: glycan notation: IUPAC condensed, linker removed
# [1] = biological target: Fuc(a1-2)Gal(b1-3)GalNAc(b1-4)[Neu5Ac(a2-3)]Gal(b1-4)Glc
# How it was run: (§1)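 Columns mapping to the same glycan were averaged after glycan names were converted to IUPAC-condensed notation. The data come from 3228 arrays in the Consortium for Functional Glycomics database, limited to those with an available protein sequence. Binding is reported as a within-array Z-score averaged across arrays of one protein sequence and across linkers.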
# [2] = biological target: Fuc(a1-2)Gal(b1-3)[Fuc(a1-4)]GlcNAc(b1-2)Man(a1-3)[Fuc(a1-2)Gal(b1-3)[Fuc(a1-4)]GlcNAc(b1-2)Man(a1-6)]Man(b1-4)GlcNAc(b1-4)GlcNAc
# How it was run: as §1
# [3] = biological target: Fuc(a1-2)Gal(b1-4)[Fuc(a1-3)]GlcNAc(b1-2)[Fuc(a1-2)Gal(b1-4)[Fuc(a1-3)]GlcNAc(b1-4)]Man(a1-3)[Fuc(a1-2)Gal(b1-4)[Fuc(a1-3)]GlcNAc(b1-2)Man(a1-6)]Man(b1-4)GlcNAc(b1-4)GlcNAc
# How it was run: as §1
# [4] = biological target: Fuc(a1-2)Gal(b1-4)[Fuc(a1-3)]GlcNAc(b1-3)GalNAc
# How it was run: as §1
# [5] = biological target: Fuc(a1-2)[Gal(a1-3)]Gal(b1-3)GlcNAc(b1-3)GalNAc
# How it was run: as §1
# [6] = biological target: Fuc(a1-2)[Gal(a1-3)]Gal(b1-4)[Fuc(a1-3)]GlcNAc(b1-3)GalNAc
# How it was run: as §1
# [7] = biological target: Fuc(a1-2)[GalNAc(a1-3)]Gal(b1-3)GalNAc(a1-3)[Fuc(a1-2)]Gal(b1-4)GlcNAc
# How it was run: as §1
# [8] = biological target: Fuc(a1-2)[GalNAc(a1-3)]Gal(b1-3)GlcNAc(b1-3)GalNAc
# How it was run: as §1
# [9] = biological target: Fuc(a1-2)[GalNAc(a1-3)]Gal(b1-4)GlcNAc(b1-3)GalNAc
# How it was run: as §1
# [10] = biological target: Fuc(a1-2)[GalNAc(a1-3)]Gal(b1-4)[Fuc(a1-3)]GlcNAc(b1-3)GalNAc
# How it was run: as §1
# [11] = biological target: Fuc(a1-3)[Gal(b1-4)]GlcNAc(b1-2)Man(a1-6)[Gal(b1-4)GlcNAc(b1-2)Man(a1-3)]Man(b1-4)GlcNAc(b1-4)GlcNAc
# How it was run: as §1
# [12] = biological target: Fuc(a1-3)[Gal3S(b1-4)]GlcNAc6S
# How it was run: as §1
# [13] = biological target: Fuc(a1-3)[GalNAc(b1-4)]GlcNAc
# How it was run: as §1
# [14] = biological target: Gal(a1-3)Gal(b1-3)GlcNAc(b1-2)Man(a1-3)[Gal(a1-3)Gal(b1-3)GlcNAc(b1-2)Man(a1-6)]Man(b1-4)GlcNAc(b1-4)GlcNAc
# How it was run: as §1
# Gal(b1-2)Gal = biological target: Gal(b1-2)Gal
# How it was run: as §1
# [15] = biological target: Gal(b1-3)GlcNAc(b1-3)Gal(b1-3)GlcNAc
# How it was run: as §1
# [16] = biological target: Gal(b1-3)GlcNAc(b1-6)Gal(b1-4)GlcNAc
# How it was run: as §1
# [17] = biological target: Gal(b1-4)GlcNAc(b1-3)[GlcNAc(b1-6)]Gal(b1-4)GlcNAc
# How it was run: as §1
# Gal(b1-6)Gal = biological target: Gal(b1-6)Gal
# How it was run: as §1
# Gal3S(b1-4)Glc6S = biological target: Gal3S(b1-4)Glc6S
# How it was run: as §1
# Gal3S(b1-4)GlcNAc6S = biological target: Gal3S(b1-4)GlcNAc6S
# How it was run: as §1
# [18] = biological target: GalNAc(a1-3)GalNAc(a1-3)Gal(a1-4)Gal(b1-4)GlcNAc
# How it was run: as §1
# GalNAc(b1-3)Gal = biological target: GalNAc(b1-3)Gal
# How it was run: as §1
# [19] = biological target: GalNAc(b1-3)Gal(a1-4)Gal(b1-4)GlcNAc(b1-3)Gal(b1-4)Glc
# How it was run: as §1
# [20] = biological target: GalNAc(b1-3)Gal(a1-6)Gal(b1-4)Glc
# How it was run: as §1
# GlcA(b1-3)GlcNAc = biological target: GlcA(b1-3)GlcNAc
# How it was run: as §1
# [21] = biological target: GlcNAc(a1-3)Gal(b1-4)GlcNAc
# How it was run: as §1
# [22] = biological target: GlcNAc(b1-3)Gal(b1-4)GlcNAc(b1-3)Gal(b1-4)GlcNAc
# How it was run: as §1
# [23] = biological target: GlcNAc(b1-4)[GlcNAc(b1-6)]GalNAc
# How it was run: as §1
# Man(a1-2)Man(a1-3)Man = biological target: Man(a1-2)Man(a1-3)Man
# How it was run: as §1
# Neu5Ac(a2-3)Gal = biological target: Neu5Ac(a2-3)Gal
# How it was run: as §1
# [24] = biological target: Neu5Ac(a2-3)Gal(b1-3)GalNAc(b1-4)[Neu5Ac(a2-3)]Gal(b1-4)Glc
# How it was run: as §1
# [25] = biological target: Neu5Ac(a2-3)Gal(b1-3)GlcNAc
# How it was run: as §1
# [26] = biological target: Neu5Ac(a2-3)Gal(b1-3)GlcNAc(b1-3)Gal(b1-3)GlcNAc
# How it was run: as §1
# Neu5Ac(a2-3)Gal(b1-4)Glc = biological target: Neu5Ac(a2-3)Gal(b1-4)Glc
# How it was run: as §1
# [27] = biological target: Neu5Ac(a2-3)Gal(b1-4)GlcNAc(b1-3)Gal(b1-4)GlcNAc
# How it was run: as §1
# [28] = biological target: Neu5Ac(a2-3)Gal(b1-4)GlcNAc(b1-3)Gal(b1-4)GlcNAc(b1-3)Gal(b1-4)GlcNAc
# How it was run: as §1
# [29] = biological target: Neu5Ac(a2-3)Gal(b1-4)GlcNAc(b1-3)Gal(b1-4)[Fuc(a1-3)]GlcNAc
# How it was run: as §1
# [30] = biological target: Neu5Ac(a2-3)Gal(b1-4)[Fuc(a1-3)]GlcNAc6S
# How it was run: as §1
# [31] = biological target: Neu5Ac(a2-6)Gal(b1-4)GlcNAc(b1-2)Man(a1-3)[Man(a1-6)]Man(b1-4)GlcNAc(b1-4)GlcNAc
# How it was run: as §1
# [32] = biological target: Neu5Gc(a2-3)Gal(b1-4)[Fuc(a1-3)]GlcNAc
# How it was run: as §1
binder,measurement,setting,value
B1,glycan array binding signal (z-score),[1],-0.102
same,glycan array binding signal (z-score),[2],4.38
same,glycan array binding signal (z-score),[3],4.02
same,glycan array binding signal (z-score),[4],5.45
same,glycan array binding signal (z-score),[5],0.023
same,glycan array binding signal (z-score),[6],3.41
same,glycan array binding signal (z-score),[7],-0.142
same,glycan array binding signal (z-score),[8],4.4
same,glycan array binding signal (z-score),[9],-0.194
same,glycan array binding signal (z-score),[10],9.37
same,glycan array binding signal (z-score),[11],-0.546
same,glycan array binding signal (z-score),[12],-0.051
same,glycan array binding signal (z-score),[13],-0.102
same,glycan array binding signal (z-score),[14],4.98
same,glycan array binding signal (z-score),Gal(b1-2)Gal,0.001
same,glycan array binding signal (z-score),[15],0.263
same,glycan array binding signal (z-score),[16],-0.136
same,glycan array binding signal (z-score),[17],-0.338
same,glycan array binding signal (z-score),Gal(b1-6)Gal,-0.177
same,glycan array binding signal (z-score),Gal3S(b1-4)Glc6S,0.618
same,glycan array binding signal (z-score),Gal3S(b1-4)GlcNAc6S,-0.01
same,glycan array binding signal (z-score),[18],-0.27
same,glycan array binding signal (z-score),GalNAc(b1-3)Gal,0.508
same,glycan array binding signal (z-score),[19],-0.169
same,glycan array binding signal (z-score),[20],-0.215
same,glycan array binding signal (z-score),GlcA(b1-3)GlcNAc,6.02
same,glycan array binding signal (z-score),[21],0.089
same,glycan array binding signal (z-score),[22],-0.259
same,glycan array binding signal (z-score),[23],-0.213
same,glycan array binding signal (z-score),Man(a1-2)Man(a1-3)Man,-0.144
same,glycan array binding signal (z-score),Neu5Ac(a2-3)Gal,-0.314
same,glycan array binding signal (z-score),[24],-0.281
same,glycan array binding signal (z-score),[25],0.854
same,glycan array binding signal (z-score),[26],-0.15
same,glycan array binding signal (z-score),Neu5Ac(a2-3)Gal(b1-4)Glc,-0.248
same,glycan array binding signal (z-score),[27],1.17
same,glycan array binding signal (z-score),[28],-0.327
same,glycan array binding signal (z-score),[29],-0.125
same,glycan array binding signal (z-score),[30],-0.092
same,glycan array binding signal (z-score),[31],-0.177
same,glycan array binding signal (z-score),[32],-0.343
